Source: PubChem (several laboratories)
EBV LMP1 NFkB = reduces LMP1-driven NF-kappaB luciferase signal | actives 0.69% (n = 350,000) | LMP1-induced NF-kappaB luciferase reporter cells, luminescence | inhibition, % at 12.5 µM; in the data active = inhibition above about 41%; inconclusive = no clear call, values can overlap the other calls;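 note: 0% = neutral control wells and 100% = reference inhibitor control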
TWEAK Fn14 block = TWEAK-Fn14 signaling inhibition; TWEAK-stimulated Fn14 reporter cells, luciferase luminescence, 8 h; inhibition, % at 10 µM; actives 2% (n = 360,000); in the data active = inhibition above about 50%
PAX8 inh HTS = inhibitors of PAX8 transcriptional activity in RMG-I cells; inhibition, % at 12.6 µM; actives 1.2% (n = 360,000); RMG-I TPO-luciferase reporter, SteadyGlo, 24 h;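 active = mean replicate inhibition at least 60% with every replicate also reaching 60%; inconclusive = only one of the two criteria is met; inactive = mean below 60% and not all replicates reaching 60%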;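 note: luciferase light reporting Pax8 driven TPO promoter activity; plate controls were median of neutral control wells for no effect and mitoxantrone controls for full effect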
TROY signal inh = blocks TROY-dependent signaling in reporter cells; Q293 LMP1-TROYcd NF-kB luciferase reporter, 4 h; inhibition, % at 10 µM; actives 0.98% (n = 360,000);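 active = compounds whose plate-normalised and pattern-corrected inhibition of the luciferase reporter signal at the single screening dose is 50% or more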
EWS-Fli inh = EWS/Fli transcriptional activity inhibition; A673 NR0B1-luciferase reporter, viability-normalised; inhibition, % at 12.6 µM; actives 0.67% (n = 350,000);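 active = mean inhibition of at least 50% after viability correction, with every replicate also passing that limit; inconclusive = mean reaches 50% but only one of two replicates passes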;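 note: firefly luciferase signal divided by Alamar Blue viability fluorescence both relative to DMSO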
LGR2 inh = Drosophila LGR2 receptor signaling inhibition. HEK293 LGR2, CRE-luciferase, bursicon-stimulated, 4 h. inhibition, % at 9.99 µM. actives 0.35% (n = 380,000). AID 720647;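 active = drop in luminescence signal, shown as inhibition above about 50% in the replicate tests, limit read from the data, passing the limit was not always enough; inconclusive = probably only some replicates passing the limit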;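 note: agonist challenge used bursicon conditioned medium at about half maximal strength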
* hit, by the source's call. In the library only some 3.1% were active in any assay of this set; here they are far more common.

Cc1ccc2nc(NC(=O)c3ccc(Cl)s3)sc2c1 was read as EBV LMP1 NFkB -40, TWEAK Fn14 block 14, PAX8 inh HTS -242, TROY signal inh -47, EWS-Fli inh -67 and LGR2 inh -43.
CN1C(=O)c2cc(NS(=O)(=O)c3cccc(F)c3)ccc2OC[C@H]2O[C@@H](CC(=O)N3CCc4ccccc4C3)CC[C@H]21 was read as PAX8 inh HTS 11, EWS-Fli inh 4 and LGR2 inh -1.
For O=C1c2ccccc2C(Nc2ccccc2)N1Cc1ccc2c(c1)OCO2 (stereo unspecified) the results were EBV LMP1 NFkB -8, TWEAK Fn14 block -23, PAX8 inh HTS 25, TROY signal inh 3, EWS-Fli inh -8 and LGR2 inh -1.
For Cc1ccc(S(=O)(=O)N(C)C[C@@H]2Oc3c(NS(=O)(=O)c4cn(C)cn4)cccc3C(=O)N([C@H](C)CO)C[C@H]2C)cc1 the results were PAX8 inh HTS 1, EWS-Fli inh -4 and LGR2 inh 2.
For COC1=C(OC)C(=O)C(CCCCCCCCCCO)=C(C)C1=O the results were TWEAK Fn14 block 77*, PAX8 inh HTS -2, TROY signal inh 50* and EWS-Fli inh -8.
Screening C[C@H]1CN([C@@H](C)CO)C(=O)Cc2cc(NS(=O)(=O)c3ccc(F)cc3)ccc2O[C@H]1CN(C)Cc1ccc(C(=O)O)cc1 returned EWS-Fli inh -3 and LGR2 inh -5.
For COc1ccccc1S(=O)(=O)N1CC[C@H]2[C@@H](CO)N(C)c3ccc(-c4ccc(C#N)cc4)cc3[C@H]21 the results were PAX8 inh HTS 107*, EWS-Fli inh 9 and LGR2 inh -8.
`C[C@H](CO)N1C[C@H](C)[C@H](CN(C)Cc2ccc3c(c2)OCO3)Oc2c(NS(=O)(=O)c3ccc(F)cc3)cccc2C1=O` gave PAX8 inh HTS -11, EWS-Fli inh -2 and LGR2 inh -10.
For O=[N+]([O-])c1ccc(S(=O)Cc2ccccc2)c([N+](=O)[O-])c1 (stereo unspecified) the results were EBV LMP1 NFkB 29, TWEAK Fn14 block 42, PAX8 inh HTS 121*, TROY signal inh 74*, EWS-Fli inh 36 and LGR2 inh 60*.
For Cc1ccc(-n2cc(C(=O)c3ccc(F)cc3)nn2)cc1Cl the results were EBV LMP1 NFkB -35, TWEAK Fn14 block 53* and TROY signal inh 41.
COc1ccc(OCCC(=O)OCC(=O)Nc2cccc(Br)c2)cc1 was read as EBV LMP1 NFkB 3, TWEAK Fn14 block 101*, PAX8 inh HTS 17, TROY signal inh 50 and LGR2 inh -6.
C=CCOc1ccc(CN(C)CC(O)COc2ccc(CCC(C)=O)cc2)cc1 (stereo unspecified) was read as EBV LMP1 NFkB 3, TWEAK Fn14 block 55*, PAX8 inh HTS -1, TROY signal inh 6, EWS-Fli inh 23 and LGR2 inh 5.
COCCN=C1NN=C(c2cc(C)n(CC3CCCO3)c2C)CS1 (stereo unspecified) was read as EBV LMP1 NFkB 3, TWEAK Fn14 block 13, PAX8 inh HTS 3, TROY signal inh 1, EWS-Fli inh -16 and LGR2 inh 22.
Screening O=C(N/N=C/c1cc(Cl)cc([N+](=O)[O-])c1O)NC12CC3CC(CC(C3)C1)C2 returned EBV LMP1 NFkB 0, TWEAK Fn14 block 66*, TROY signal inh 43, EWS-Fli inh 19 and LGR2 inh 39.
N=c1c2c(-c3ccccc3)c(-c3ccccc3)n(Cc3ccco3)c2ncn1Cc1ccco1 was read as EBV LMP1 NFkB -3 and TWEAK Fn14 block 3.
For CC(Oc1ccc(Cl)cc1Cl)C(=O)N(Cc1ccco1)C1CCS(=O)(=O)C1 (stereo unspecified) the results were EBV LMP1 NFkB -1 and TWEAK Fn14 block 83*.
For COCCOC(=O)N1C(=O)[C@@]2(c3ccccc31)[C@H](c1ccccc1OCCO)N1[C@H](c3ccccc3)[C@H](c3ccccc3)OC(=O)[C@H]1[C@@H]2C(=O)N1CCCCCCC1 the results were PAX8 inh HTS 44 and EWS-Fli inh 3.
For CCC(C)(C)NC(=O)C(c1ccc(OC)cc1)N(C(=O)CCC(=O)Nc1cc(C)on1)c1ccccc1OC (stereo unspecified) the results were EBV LMP1 NFkB 7, TWEAK Fn14 block 57*, PAX8 inh HTS 16, TROY signal inh 11, EWS-Fli inh -6 and LGR2 inh -5.
For Cc1ccc(S(=O)(=O)N[C@@H]2C=C[C@@H](CC(=O)O)O[C@@H]2CO)cc1 the results were PAX8 inh HTS 4, EWS-Fli inh -1 and LGR2 inh -4.
For C[C@H](CO)N1C[C@H](C)[C@@H](CN(C)C(=O)Nc2ccc(C(F)(F)F)cc2)OCCCC[C@H](C)Oc2ccc(NS(=O)(=O)c3ccc(Cl)cc3)cc2C1=O the results were PAX8 inh HTS 69*, EWS-Fli inh 2 and LGR2 inh 37.
For CCCNC(=O)N1CCN(S(=O)(=O)c2ccc(C)cc2)CC1 the results were EBV LMP1 NFkB -17, TWEAK Fn14 block 5 and TROY signal inh 3.
For Cc1cc(C(=O)COC(=O)c2nccnc2N)c(C)n1C the results were EBV LMP1 NFkB 8, TWEAK Fn14 block 2, PAX8 inh HTS -63, TROY signal inh 4, EWS-Fli inh -33 and LGR2 inh 35.
`C/C(CC(=O)Nc1ccc([N+](=O)[O-])cc1)=N\NC(=O)c1ccccc1O` gave EBV LMP1 NFkB -3, TWEAK Fn14 block -27, PAX8 inh HTS -11, TROY signal inh 32, EWS-Fli inh 13 and LGR2 inh -9.
For Cc1sc2ncnc(SCC(=O)N3CCC(c4noc5ccc(F)cc45)CC3)c2c1C the results were EBV LMP1 NFkB 3, TWEAK Fn14 block 8, TROY signal inh 22 and LGR2 inh -11.
For Cc1ccc(-c2c[n+](CC(=O)N3c4ccccc4Sc4ccccc43)c3n2CCC3)cc1 the results were EBV LMP1 NFkB 4, TWEAK Fn14 block 12, PAX8 inh HTS 91*, TROY signal inh 20, EWS-Fli inh -11 and LGR2 inh 6.
For CN1CCC(NCCC(c2ccc(F)cc2)c2ccc(Cl)cc2)CC1 (stereo unspecified) the results were EBV LMP1 NFkB -63, TWEAK Fn14 block -51, PAX8 inh HTS inconclusive, TROY signal inh -54, EWS-Fli inh 55* and LGR2 inh -8.
`C=CCSc1nnc(NC(=O)c2cn(CC)c3nc(C)ccc3c2=O)s1` gave EBV LMP1 NFkB 6, TWEAK Fn14 block 90*, PAX8 inh HTS -14, TROY signal inh 5, EWS-Fli inh -3 and LGR2 inh -10.
For C[C@H](O)C#Cc1ccc([C@H]2[C@H]3CN(C(=O)Nc4ccccc4)CCCCN3[C@H]2CO)cc1 the results were PAX8 inh HTS 69*, EWS-Fli inh -3 and LGR2 inh -6.
`Cc1nc(Nc2ccc(Cl)cc2Cl)sc1C(=O)Nc1ccccc1` gave EBV LMP1 NFkB 3, TWEAK Fn14 block 0, PAX8 inh HTS 7, TROY signal inh 30, EWS-Fli inh -7 and LGR2 inh -18.
For O=[N+]([O-])c1ccc(/C=N/n2cnc3ccccc32)s1 the results were EBV LMP1 NFkB 37, TWEAK Fn14 block 54*, PAX8 inh HTS 51, TROY signal inh -16 and LGR2 inh -5.
For C[C@@H]1CN([C@H](C)CO)C(=O)Cc2cc(NC(=O)Nc3ccc4c(c3)OCO4)ccc2O[C@@H]1CN(C)S(=O)(=O)c1ccc(Cl)cc1 the results were EWS-Fli inh 4 and LGR2 inh -8.
